Laboratory results taken from PubChem BioAssay (NCATS).
Records with an inconclusive call do not appear. Entries that show only a call come without a potency. The source made the active and inactive calls. The call rests on the fitted dose curve; in most records, active means well fitted inhibition curve with a large enough effect; inconclusive means small, poorly fitted or top-dose-only effect; inactive means flat fitted curve, though single readings scatter.
Potency means the concentration at half of the fitted maximal effect.

Test: P-glycoprotein substrates identified in KB-8-5-11 adenocarcinoma cell line, qHTS therapeutic library screen (AID 1346987); further: nearly all actives have a fitted effect of over 65% in size
Conditions: KB-8-5-11 (P-gp overexpressing) viability, CellTiter-Glo, 72 h; series mostly up to 44.5 µM
Method in brief: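 KB-8-5-11: colchicine-selected sub-line of KB-3-1 over-expressing P-gp; assay medium lacked colchicine. 72 h drug exposure at 37 degree C, CellTiter-Glo.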
In the case of `C=C[C@]1(C)C[C@H](O)[C@@H]2[C@H](OC(=O)[C@@H]2C)C1/C(C)=C/O[C@@H]1O[C@H](CO)[C@@H](O)[C@H](O)[C@H]1O` (stereo not given in full), the Potency is reported as “inactive”. In the case of `COc1ccccc1Oc1ccc(N(Cc2cccnc2)S(=O)(=O)CC(F)(F)F)cc1`, the Potency is reported as “inactive”. In the case of `COC(=O)N[C@@H](C)CNc1nccc(-c2cn(C(C)C)nc2-c2cc(Cl)cc(NS(C)(=O)=O)c2F)n1`, the Potency is reported as “inactive”. In the case of `CC1OC(OCC2OC(OC3CCC4(C)C(CCC5(C)C4CC=C4C6CC(C)(C)CCC6(C(=O)OC6OC(CO)C(O)C(O)C6O)CCC45C)C3(C)CO)C(O)C(O)C2O)C(O)C(O)C1O` (stereo not given), the outcome is reported as “inactive [at 9.29 µM]”. In the case of `CC(C)=CCC/C(C)=C/Cc1ccc(O)c(C2OC(=O)c3cc(C(=O)O)cc(O)c32)c1O` (stereo not given), the Potency is reported as “inactive”. In the case of `O=C(c1ccccc1)c1ccc2nc(NC(=O)c3csc(C4CCN(c5ncnc6ccsc56)CC4)n3)[nH]c2c1`, the Potency is reported as 5.8 µM (active). With `CC(=O)O[C@H]1CC[C@H](C)[C@@]2(C)[C@H](OC(C)=O)c3c(C)coc3C(=O)[C@H]12` the Potency was “inactive”. With `C[C@@H]1O[C@@H](O[C@@H]2[C@@H](O)[C@H](O[C@H]3CC[C@@]4(C)C(CC[C@]5(C)C4CC=C4[C@@H]6CC(C)(C)CC[C@]6(C(=O)O[C@@H]6O[C@H](CO)[C@@H](O)[C@H](O)[C@H]6O)CC[C@]45C)C3(C)C)O[C@H](C(=O)O)[C@H]2O)[C@H](O)[C@H](O)[C@H]1O` (stereo not given in full) the activity change, negative = cytotoxicity was 7.63% [at 9.29 µM] (inactive). For `COC(=O)c1c(C)cc(OC(=O)c2c(C)cc(OC)cc2OC)cc1O[C@@H]1O[C@H](CO)[C@@H](O)[C@H](O)[C@H]1O`, the Potency was “inactive”. For `COc1ccc(/C=C/C(=O)O[C@H]2[C@H](O[C@H]3[C@@H]4C=CO[C@@H](O[C@@H]5O[C@H](CO)[C@@H](O)[C@H](O)[C@H]5O)[C@@H]4[C@@]4(CO)O[C@@H]34)O[C@@H](C)[C@H](O)[C@H]2OC(C)=O)cc1`, the Potency was “inactive”. With `CN(CCc1ccc(Nc2ncc(-c3cccnc3)s2)cc1)Cc1ccccc1` the Potency was “inactive”. For `CC(=O)O[C@@H](CO[C@@H]1O[C@H](CO)[C@H](O)[C@H](O)[C@H]1O)[C@]1(C)C=C2CC[C@@H]3C(C)(C)[C@@H](O)CC[C@@]3(C)[C@@H]2CC1`, the Potency was “inactive”. For `CCN1CCN(Cc2ccc(Nc3ncc(F)c(-c4cc(F)c5nc(C)n(C(C)C)c5c4)n3)nc2)CC1`, the Potency was 4.11 µM (active). In the case of `NC1CCCCN(c2c(F)cc3c(=O)c(C(=O)O)cn(C4CC4)c3c2Cl)C1` (stereo not given), the Potency is reported as “inactive”. In the case of `O=C(NCc1ccc(S(=O)(=O)c2cc(F)cc(F)c2)cc1)c1ccc2nccn2c1`, the Potency is reported as 0.0184 µM (active).
